Source: PubChem (National Center for Advancing Translational Sciences (NCATS))
A selection: hits, their analogues and other compounds. The true share with any hit is near 8.9%.
DRD3 agonist: qHTS of D3 Dopamine Receptor Agonist: qHTS | D(3) dopamine receptor (Homo sapiens), P35462 | D3R DiscoveRx beta-arrestin cells, luminescence, 90 min | max activation, % | 410,000 compounds, 0.58% hits | AID 652048, 2013; in the data active = max activation above about 30%; also: 0% is about no effect
Target sequence (P35462 whole entry, looked up): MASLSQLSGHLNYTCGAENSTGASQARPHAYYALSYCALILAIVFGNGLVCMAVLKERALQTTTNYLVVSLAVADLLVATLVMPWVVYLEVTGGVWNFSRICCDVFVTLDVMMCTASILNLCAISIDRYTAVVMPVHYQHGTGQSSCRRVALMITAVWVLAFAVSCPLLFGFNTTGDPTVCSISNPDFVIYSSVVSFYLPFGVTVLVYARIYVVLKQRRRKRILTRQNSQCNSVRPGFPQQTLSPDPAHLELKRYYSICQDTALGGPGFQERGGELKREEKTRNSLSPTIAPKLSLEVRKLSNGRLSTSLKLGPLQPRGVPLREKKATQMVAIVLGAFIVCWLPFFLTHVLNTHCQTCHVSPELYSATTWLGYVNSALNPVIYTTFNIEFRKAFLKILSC
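Cells at 1500/well, incubated overnight, then treated with pinned compounds (dopamine as control) for 90 min at 37 degrees C. DiscoveRx reagent added for 30 - 60 minutes at room temperature; luminescence read.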
KB-3-1 cytotox: qHTS assay for MDR1-selective chemotherapeutics: Primary screen using the parental adenocarcinoma cell KB-3-1 | KB-3-1 viability, CellTiter-Glo ATP luminescence, 72 h | 400,000 compounds, 1.4% hits | Potency, µM (highest dose often 46.1 µM), usual class: cytotoxic | AID 1347075, 2019; also: potency is read from the fitted curve at half-maximal effect; % is scaled to controls: 0 for no effect and ±100 for the full control effect; nearly all actives have a fitted effect of over 60% in size
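Using CellTiter-Glo luminescence, growth of non-resistant KB-3-1 adenocarcinoma cells is assessed 72 h after pin-tool compound addition at 37 °C. Normalized responses across the concentration series yield fitted curves.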
SW480 rerep: A quantitative high throughput screen for small molecules that induce DNA re-replication in SW480 colon adenocarcinoma cells; SW480 DNA re-replication, Hoechst DNA content imaging, 48 h; Potency, µM (top dose mostly 46.1 µM), for inactives: top-dose re-replication activation, hits mostly activators; 340,000 compounds, 1.8% hits; also: potency is read from the fitted curve at half-maximal effect; % of control where 0% means no effect; nearly all actives have a fitted effect of over 55% in size
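Image-based read-out: total Hoechst fluorescence of nuclei (405 nm excitation, 500-530 nm emission), with hits raising the fraction of high-intensity nuclei. SW480 colon cells incubated 48 hr with compounds at 37 C.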
D3 antag: qHTS of D3 Dopamine Receptor Antagonist: qHTS. AID 652054, 2013. 360,000 compounds, 2.5% hits. D(3) dopamine receptor (Homo sapiens), P35462. max response, negative = inhibition, %. D3R cells, DiscoveRx beta-arrestin luminescence, antagonist mode; hits give low values; in the data active = max response below about -50%; inconclusive = no clear call, values can overlap the other calls; also: % is scaled to controls: 0 for no effect and ±100 for the full control effect
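Cells plated overnight at 1500 cells/well, then exposed to library compounds with dopamine controls for 90 minutes at 37 degrees C. DiscoveRx reagent added for 30–60 minutes at room temperature; luminescence read, quantitative HTS format.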
MCF10A rereplic: A quantitative high throughput screen for small molecules that induce DNA re-replication in MCF 10a normal breast cells | 350,000 compounds, 2.9% hits | Potency, µM (series often up to 46.1 µM), for inactives: top-dose activity, positive = re-replication, usual class: activators | MCF 10A DNA re-replication, Hoechst nuclear intensity, 48 h; also: potency is read from the fitted curve at half-maximal effect; % of control where 0% means no effect; nearly all actives have a fitted effect of over 50% in size
KB-V1 MDR tox: qHTS assay for MDR1-selective chemotherapeutics: Primary screen using the drug-selected MDR subline cells KB-V1. KB-V1 MDR cells viability, CellTiter-Glo, 72 h. Potency, µM (series often up to 46.1 µM), most hits filed as cytotoxic. 400,000 compounds, 3.4% hits. AID 1347076, 2019; also: potency is read from the fitted curve at half-maximal effect; % is scaled to controls: 0 for no effect and ±100 for the full control effect; nearly all actives have a fitted effect of over 60% in size
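Potencies derive from concentration-effect curves fitted to normalized luminescence (CellTiter-Glo) of KB-V1 cells treated for 72 h at 37 degrees C in phenol-red-free DMEM containing 10% FBS.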
* = called active by the depositor; [ ] = dose if it differs, or a comment. Unless noted, calls follow the shape of the dose curve; as a rule, active = well fitted curve in the direction sought with a large enough effect; inconclusive = small, poorly fitted or top-dose-only effect, or another doubt; inactive = no such curve, though single readings can be large; an effect the other way counts as inactive or inconclusive.

Results for COc1ccc(S(=O)(=O)N(CCCN2CCOCC2)Cc2cccc3ccccc23)cc1 ?
DRD3 agonist: -20; KB-3-1 cytotox: inactive; SW480 rerep: 2%; D3 antag: -85*; MCF10A rereplic: 15%; KB-V1 MDR tox: inactive

Results for Cc1ccc(Cl)cc1N1CCN(C(=O)Cc2csc(Nc3nc(=S)[nH]c4ccccc34)n2)CC1 ?
DRD3 agonist: -4; KB-3-1 cytotox: inactive; SW480 rerep: 13%; D3 antag: -17; MCF10A rereplic: inconclusive; KB-V1 MDR tox: inconclusive

What do the screens show for `COc1cccc2sc(Nc3nc4ccc(NC(C)=O)cc4s3)nc12`?
DRD3 agonist: 3; KB-3-1 cytotox: 16µM*; SW480 rerep: inconclusive; D3 antag: 3; MCF10A rereplic: 3.3µM*; KB-V1 MDR tox: inactive

How did O=C(Nc1ccccc1)Nc1cc(OCC(F)(F)F)cc(OCC(F)(F)F)c1 do in these assays?
DRD3 agonist: 10; KB-3-1 cytotox: inconclusive; SW480 rerep: 15%; D3 antag: 22; MCF10A rereplic: 21µM*; KB-V1 MDR tox: 16µM*

What do the screens show for `CN1CCN(S(=O)(=O)c2ccc(Nc3ccc(F)cc3)c([N+](=O)[O-])c2)CC1`?
DRD3 agonist: -10; KB-3-1 cytotox: inactive; SW480 rerep: 29µM*; D3 antag: 2; MCF10A rereplic: inconclusive; KB-V1 MDR tox: inconclusive

How did O=c1c(Cl)c(NCCCO)cnn1-c1nc2ccccc2[nH]1 do in these assays?
DRD3 agonist: -4; KB-3-1 cytotox: inconclusive; SW480 rerep: inconclusive; D3 antag: -15; MCF10A rereplic: 2.9µM*; KB-V1 MDR tox: inactive

Results for CCCN(C(=O)c1nc2nc(C)cc(C)n2n1)c1c(N)n(Cc2ccccc2)c(=O)[nH]c1=O ?
DRD3 agonist: 2; KB-3-1 cytotox: inactive; SW480 rerep: -5%; D3 antag: -9; MCF10A rereplic: inconclusive; KB-V1 MDR tox: inactive

How did CCOC(=O)C1(C)CCCCN1C(=O)c1cccc(Cl)c1 (configuration not stated) do in these assays?
DRD3 agonist: -11; KB-3-1 cytotox: inactive; D3 antag: -29; KB-V1 MDR tox: inactive

What do the screens show for `Cc1ccccc1/C=C1\CCCc2ccccc2C1=O`?
DRD3 agonist: 1; KB-3-1 cytotox: inactive; SW480 rerep: 18%; D3 antag: 10; MCF10A rereplic: inconclusive; KB-V1 MDR tox: inactive

What do the screens show for `CCc1ccc(NC(=O)c2sc3nc(C)cc(C)c3c2NC(=O)c2ccccc2)cc1`?
DRD3 agonist: -3; KB-3-1 cytotox: inactive; KB-V1 MDR tox: inactive

Results for Cc1c(CNC(C)CCc2ccccc2)c(C(=O)O)c(C)n1Cc1ccc(F)cc1 (configuration not stated) ?
DRD3 agonist: 7; KB-3-1 cytotox: inactive; KB-V1 MDR tox: inactive

Results for CCOc1ccc(CCNc2nc3c(c(=O)n(C)c(=O)n3C)n2CC)cc1OCC ?
DRD3 agonist: 16; KB-3-1 cytotox: 15µM*; SW480 rerep: -1%; D3 antag: 42; MCF10A rereplic: 0%; KB-V1 MDR tox: inconclusive

What do the screens show for `CCN(CC)CCOC(=O)c1ccc(N/C=C(/C#N)c2nc(-c3ccc4c(c3)OCO4)cs2)cc1`?
DRD3 agonist: 10; KB-3-1 cytotox: inactive; SW480 rerep: inconclusive; D3 antag: -2; MCF10A rereplic: 18µM*; KB-V1 MDR tox: inactive
